From PubChem BioAssay (NCI) come the findings set out here.

About 79,000 compounds went through this panel and 15% of them were active in at least one assay; those are over-represented in the sample as a whole. Values without a mark were called inactive. Activity calls are given as the source filed them. Rule as the data show it: active = growth inhibition above about 70%; inactive = the rest.

This experiment is described as follows: NCI Yeast Anticancer Drug Screen. Data for the bub3 strain (AID 167). Conditions: S. cerevisiae bub3 mutant strain, at 5.0 µM (retest, dose inferred, filed as 0.5), stronger effect = higher value. In a few lines: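 Compounds were applied to a genetically altered yeast strain carrying a cell-cycle control defect. Growth inhibition was scored against vehicle-treated controls.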
Turning to `Cc1cccc(NC(=O)CCc2ccc(Cl)cc2)n1`, the growth inhibition is -1%.
Then `O=C(NNc1nc(-c2ccccc2)cs1)C(F)(F)F`, with 97% (active); and `COc1ccc(C(=O)C(c2ccc(OC)cc2)C2(O)C(=O)Nc3c(Cl)cc(Cl)cc32)cc1` (centres undefined), with -6%; and `CC(=O)NNc1nc(C)c(C(=O)NNC(=O)C(=O)Nc2ccc(Cl)c([N+](=O)[O-])c2)s1`, with 19%.
For `COc1ccc(Cc2cncc3c(O)c(OC)ccc23)cc1O`, the growth inhibition was -1%.
With `Nc1ccccc1N=Nc1c(S(=O)(=O)O)cc2cc(S(=O)(=O)O)cc(O)c2c1O`, the growth inhibition is 17%.
`CCN(CC)c1c(C(=O)/C=C/c2ccc(OC)cc2)c(-c2ccccc2)nn(C)c1=O`: the growth inhibition was -4%.
The result for `O=C(O)/C=C/c1ccc(Cl)c(Cl)c1` reads -1%.
Then `CCC12C=CCN3CC[C@@]4(c5cc([C@@]6(C(=O)OC)C[C@@H]7CN(CCc8c6[nH]c6ccccc86)C[C@](O)(CC)C7)c(OC)cc5N(C)[C@H]4[C@@](O)(C(=O)OC)[C@@H]1OC(=O)CCCCCCCCCCCN1C(=O)C=CC1=O)[C@H]32` (some centres undefined), with -23%.
Take `Cc1cc(C)c(Cc2cc(C(C)(C)C)cc(C)c2O)cc1Cc1cc(C(C)(C)C)cc(C)c1O`: the growth inhibition was -4%.
With `COC(=O)C(=O)/C=C(/O)c1ccc(OC)cc1`, the growth inhibition was -4%.
Turning to `Oc1ccc2c(c1)OCC1c3ccccc3OC21` (centres undefined), the growth inhibition was 37%.
In the case of `Cc1cc(N2C(=O)CCSC2=S)c([N+](=O)[O-])cc1C`, the growth inhibition is 14%.
The result for `CCCCCCC(C)S(=O)(=O)c1ccc(C)cc1` (centres undefined) reads 0%.
